Screening results (PubChem)
HT1080 IDH1KD tx: HT-1080 IDH1 knockdown cell toxicity (counter line). 360,000 tested, 2% active. AID 686971. Potency, µM (highest dose often 46.1 µM), for inactives: at the highest dose activity, negative = toxicity, usual class: cytotoxic. HT-1080 IDH1 knockdown viability, ATP luminescence, 48 h;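 further: potency means the concentration at half of the fitted maximal effect; 0% = DMSO wells and -100% = cell-free medium wells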
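In this qHTS, HT-1080 cells depleted of IDH1 are exposed for 48 h at 37 °C to compound titrations. Toxicity is scored from CellTiter-Glo luminescence, with DMSO as full viability and medium alone as none.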
TDP1 cell CPT: growth inhibition of DT40 Tdp1-/-;hTDP1 cells with camptothecin (screen for TDP1 inhibitors); chicken DT40 Tdp1-/-;hTDP1 cells + 20 nM CPT, ATP luminescence, 48 h; Potency, µM (titrated, usually from 46.2 µM), for inactives: at the highest dose activity change, negative = growth inhibition, hits mostly inhibitors; 420,000 tested, 12% active; AID 686979; further: potency means the concentration at half of the fitted maximal effect; nearly all actives have a fitted effect of over 55% in size
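Chicken DT40 Tdp1-/- cells stably complemented with human TDP1 were seeded at 400 cells/well in medium containing 20 nM camptothecin, exposed to pin-transferred compounds, and grown at 37 °C for at least 48 hr. Viability was read as ATP luminescence.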
DT40 TDP1 no CPT: qHTS for Inhibitors of human tyrosyl-DNA phosphodiesterase 1 (TDP1): qHTS in cells in absence of CPT; AID 686978, 2013; 420,000 tested, 15% active; Potency, µM (doses to about 46.2 µM), for the others: at the top dose activity change, negative = growth inhibition, actives largely listed as inhibitors; DT40 Tdp1-/- hTDP1 cells, no CPT, ATP luminescence, 48 h; further: potency means the concentration at half of the fitted maximal effect; nearly all actives have a fitted effect of over 55% in size
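Chicken DT40 Tdp1-/- cells complemented with human TDP1, screened without camptothecin (DMSO vehicle only), 400 cells/well. Compounds pin-transferred, cells incubated at 37 °C for at least 48 hr. Growth read as ATP-dependent luminescence (CellTiter-Glo, 30 min at RT).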
IL1B secr inh: inflammasome signaling inhibition, IL-1 beta readout | THP-1 LPS/ATP IL-1B secretion, AlphaLISA, 16 h; stronger effect = lower value | activity change, % at 57.5 µM | 360,000 tested, 4.7% active | AID 743279; in the data active means activity change below about -50%; inconclusive means mostly about -30% to -49%
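Secreted IL-1B measured by AlphaLISA bead assay after 16 h compound exposure of THP-1 cells; compounds (final up to 57.5 uM) added 1 h before LPS (250 ng/mL) and ATP (1.25 mM) stimulation; lower signal means less secretion.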
HT1080NT lethal: kills 2HG-producing HT-1080-NT fibrosarcoma cells; HT-1080-NT fibrosarcoma viability, CellTiter-Glo ATP luminescence, 48 h; Potency, µM (top dose mostly 46.1 µM), for the others: at the highest dose activity, negative = less viability, actives largely listed as cytotoxic; 360,000 tested, 1.6% active;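 further: NT is the 2HG producing partner of a matched IDH1 knockdown line; potency means the concentration at half of the fitted maximal effect; 0% = DMSO-treated cells and -100% = media-only wells without cells; nearly all actives have a fitted effect of over 55% in size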
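HT-1080-NT; 750 cells/well; 5% FBS RPMI; 48 h compound, 37 degrees C; CellTiter-Glo luminescence; curve fitting and curve-class assignment.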
Numbers without * were called inactive; u = inconclusive; x = not tested or not shown; [ ] = another dose, or the depositor's remark. Sampled rows, rich in hits. Any-hit rate of the full collection: about 19%. Unless noted, the call rests on the fitted dose curve; in most records, active means well fitted curve in the direction sought with a large enough effect; inconclusive means small, poorly fitted or top-dose-only effect, or another doubt; inactive means no such curve, though single readings can be large; an effect the other way counts as inactive or inconclusive. Unless noted, on the % scale 0 is the no-effect control and ±100 the full control effect.

SMILES | HT1080 IDH1KD tx | TDP1 cell CPT | DT40 TDP1 no CPT | IL1B secr inh | HT1080NT lethal
O=C(NCc1ccco1)c1ccc(-c2cccc(Cl)c2)o1 | -19.4% | 17.9% | -15.4% | -27.3 | -2.4%
O=C(OCc1cccc(Cl)c1)c1cc([N+](=O)[O-])ccc1N1CCOCC1 | u | u | u | u | -22.6%
CN(C)S(=O)(=O)c1cccc(C(=O)N=C2N=C3C=CC(Cl)=CN3Cc3ccccc32)c1 | 7.4% | u | 16.4µM* | 17.6 | 8.2%
COc1cc(Cl)c(C)cc1NC(=O)CSc1cc(Cl)ccc1Cl | -6.8% | u | 23.1µM* | 24.2 | -5.8%
COC(CN(C(=O)CCl)C(C(=O)NC1CCCCC1)c1ccc(Cl)cc1)OC (stereo not drawn) | -18.6% | 5.17µM* | 3.26µM* | u | -11.3%
COc1ccc(S(=O)(=O)NCC2CCCO2)c(Cl)c1Cl (stereo not drawn) | 0.9% | 7.8% | -4.0% | -2.9 | 6.7%
Cc1ccc(Cl)cc1N1CCN(S(=O)(=O)c2ccc3c(c2)oc(=O)n3C)CC1 | 6.5% | -13.4% | u | -5.4 | -2.1%
COc1ccc(CCNC(=O)Nc2nc(C(N)CCc3ccccc3)cs2)cc1OC (stereo not drawn) | u | u | u | u | 16.4µM*
N#CCN1CCN(CC(=O)c2ccc(Br)cc2)CC1 | 5.9% | -15.4% | -4.2% | 8.9 | u
O=C(c1cccc(Cl)c1)N1CCC(=O)N(C(COCc2ccccc2)Cc2ccccc2)CC1 (stereo not drawn) | -4.5% | u | u | -5.3 | -15.3%
Cc1ccc2c(=O)c(C(=O)c3ccccc3)cn(CC(=O)Nc3ccc4c(c3)OCCO4)c2n1 | x | u | -10.9% | x | x
COc1ccccc1C(=O)Nc1ccccc1N1CCN(C(=O)c2ccc(Cl)cc2)CC1 | -37.9% | 14.6µM* | 16.4µM* | -12.7 | -9.7%
NS(=O)(=O)c1ccc(CCNC(=O)c2ccc(Cn3c(=O)[nH]c4ccccc4c3=O)cc2)cc1 | -2.2% | 0.0% | -0.5% | 10.3 | -3.5%
Cc1cc(OC(C)C(=O)N2CCN(c3ccccc3)CC2)c2c(C)c(C)c(=O)oc2c1 (stereo not drawn) | -5.1% | u | 29.1µM* | -2.6 | 1.2%
CN(C)S(=O)(=O)c1ccc(Cl)c(NC(=O)CN2CCc3ccccc3C2)c1 | -5.5% | 18.4µM* | 20.6µM* | -15.7 | -15.3%
CCOc1ccc(NC(=O)c2ccc(-n3cccn3)nc2)cc1 | 11.7% | -4.9% | -9.6% | -10.9 | 15.0%
Cc1cccc2c(=O)c(C(=O)NCCc3ccccc3)c[nH]c12 | u | -16.6% | u | 10.4 | u
COc1ccc2cc(C(=O)C3CCCN(C(=O)CCc4cnn(C)c4)C3)ccc2c1 (stereo not drawn) | -8.3% | u | u | -56.5* | -1.6%
O=C(Sc1ccccc1)c1cccc(Cn2cc(C(F)(F)F)ccc2=O)c1 | 23.1µM* | 18.4µM* | 16.4µM* | -12.4 | 18.4µM*
O=C(C1CCC1)N1CCCc2cc(S(=O)(=O)Nc3ccc(F)cc3)ccc21 | x | u | 23.1µM* | x | x
COc1ccc(/C=C(\C)C(=O)NO)cc1 | 0.9% | 2.0% | -15.6% | x | 0.3%
Cc1cc(C)nc(NC2=NCCN2C(=S)Nc2ccc(C)c(C)c2)n1 | u | 2.4% | u | x | 6.5%
CCOc1ccccc1N1CCN(CC(=O)Nc2ccccc2C(=O)NC2CC2)CC1 | 3.3% | 20.6µM* | 16.4µM* | 12.4 | 4.9%
Cc1nc(-n2nc(C)c(Cc3ccccc3Cl)c2C)sc1C(=O)N1CCC(C)CC1 | x | -8.1% | -13.3% | x | x
Cc1ccc(-c2nn(-c3ccccc3)cc2C(=O)N2CCN(c3ccccn3)CC2)cc1 | u | u | 29.1µM* | u | u
